Shown are actives, neighbours in structure and some others; about 4% of the full set was active somewhere.
Mtb FBA inh – Mtb FBA enzyme inhibitors, primary screen, biochemical, fluorescence, strain H37Rv | inhibition, % at 1 µM | actives 2.3% (n = 360,000) | purified M. tuberculosis FBA, fluorescence read-out; in the data active = inhibition above about 27%;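 note: 0% = vehicle and 100% = reference inhibitor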
Rv3671c inh – Rv3671c serine protease inhibitors, primary screen, biochemical, fluorescence polarization, M. tuberculosis H37Rv | inhibition, % at 5.96 µM | actives 0.048% (n = 320,000) | AID 2606, 2010; in the data active = inhibition above about 38%;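 note: extracellular domain of Rv3671c used as enzyme; 0% = enzyme with DMSO and 100% = no enzyme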
Target sequence (P9WHR9 whole entry, looked up, the tested form may be a part): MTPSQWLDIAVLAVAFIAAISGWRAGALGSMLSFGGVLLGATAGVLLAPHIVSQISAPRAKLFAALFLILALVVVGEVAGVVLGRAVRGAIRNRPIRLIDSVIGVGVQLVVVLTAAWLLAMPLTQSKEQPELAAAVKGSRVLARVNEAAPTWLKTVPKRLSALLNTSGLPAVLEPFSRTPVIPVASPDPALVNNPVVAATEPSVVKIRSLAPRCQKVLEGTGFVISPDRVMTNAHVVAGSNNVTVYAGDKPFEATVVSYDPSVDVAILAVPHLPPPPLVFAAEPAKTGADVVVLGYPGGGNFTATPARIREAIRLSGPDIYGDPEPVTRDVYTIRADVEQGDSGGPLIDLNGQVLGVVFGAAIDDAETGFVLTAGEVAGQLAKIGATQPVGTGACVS
GDH-TPI counter – GDH-TPI coupling enzyme inhibitors, primary screen, artefact control for M. tuberculosis FBA inhibitor project, biochemical, absorbance, full deck. GDH-TPI coupled enzyme counterscreen, NADH absorbance. inhibition, % at 4.8 µM. actives 1.2% (n = 360,000); in the data active = inhibition above about 30%;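 note: 0% = DMSO wells and 100% = wells lacking the enzyme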
RecA splice inh – Mtb RecA intein splicing inhibitors, primary screen, biochemical, fluorescence, HTS. cell-free RecA intein splicing. Protein RecA (Mycobacterium tuberculosis (strain ATCC 25618 / H37Rv)), P9WHJ3. actives 0.75% (n = 290,000). inhibition, % (concentration not given with the values). AID 2221, 2009; in the data active = inhibition above about 30%; inconclusive = no clear call, values can overlap the other calls;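 note: 0% = vehicle wells and 100% = reference inhibitor control wells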
Mtb UGM inh – M. tuberculosis UGM enzyme inhibitors, primary screen, biochemical, fluorescence polarization, single point; UDP-galactopyranose mutase (Mycobacterium tuberculosis (strain ATCC 25618 / H37Rv)), …; purified UGM, fluorescence polarization probe displacement; inhibition, % at 10 µM; actives 0.06% (n = 320,000); AID 504406, 2011; in the data active = inhibition above about 10%, passing the limit was not always enough; inconclusive = no clear call, values can overlap the other calls
Mtb bLac sens – beta-lactam sensitization of Mtb H37Rv, H37Rv | actives 0.27% (n = 330,000) | AID 434955, 2010 | inhibition, % at 25 µM | M. tuberculosis H37Rv growth with meropenem, percent inhibition; call rule not given here;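 note: growth measured after seven days incubation then overnight dye step; 0% = bacteria only wells and 100% = bacteria with antibiotic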
An asterisk follows results filed as active; ? = inconclusive; . = no result shown; + = active, no number.

SMILES	Mtb FBA inh	Rv3671c inh	GDH-TPI counter	RecA splice inh	Mtb UGM inh	Mtb bLac sens
Cc1ccc2cc(C)c3nnc(SCc4ccc(C(=O)O)cc4)n3c2c1C	3.4	-5.2	11.6	2.0	-0.1	-2.8
O=C(CCN1C(=O)/C(=C\c2cccs2)SC1=S)Nc1ccc(C(=O)O)cc1	-4.3	-6.4	4.7	20.8	1.3	1.3
Nc1c2c(nc3ccccc13)CCCC2	-1.4	5.1	13.0	0.2	1.5	-2.3
O=C(c1ccco1)N1CCN(S(=O)(=O)c2cccc(Cl)c2)CC1	1.6	-5.9	6.5	0.4	2.5	-8.3
O=C1NCC2=C1C(c1ccccc1)Nc1ccccc1N2 (stereo not given)	5.5	-3.1	31.7*	?	1.1	-1.9
CCCOc1ccc(/C=N/Nc2ccccn2)cc1OC	-8.5	5.9	35.4*	-0.4	3.1	2.5
COc1ccc(OCc2cc(C(=O)NCc3cccc(C)n3)no2)c(Cl)c1	-1.2	-0.5	3.0	1.0	-1.4	?
CCC(=NOCc1ccccc1)C(=O)NNS(=O)(=O)c1ccc(C)cc1	7.8	.	5.1	.	.	.
CCNc1nc(NCC)nc(N/N=C/c2ccc(N(C)C)cc2)n1	24.4	-2.6	37.5*	.	-0.1	-3.4
Cc1cc(O)ccc1Nc1nc(-c2cccs2)cs1	3.4	6.9	3.8	30.3*	3.7	-5.4
CCn1c(COc2ccc(Cl)cc2)nnc1SC1CCc2ccccc2C1=O (stereo not given)	-2.4	6.3	1.1	62.4*	-2.3	1.8
Cc1ccc(C2C3=C(CC(C)(C)CC3=O)N(CCN3CCOCC3)C3=C2C(=O)CC(C)(C)C3)cc1	29.4*	-0.4	7.1	-313.2	-0.8	-2.6
O=C(NCCc1ccccc1)c1coc(=O)c(Br)c1	23.6	.	41.4*	-1.0	-0.3	0.5
Cc1csc(N=Cc2ccc([N+](=O)[O-])o2)n1	-5.0	.	3.1	.	.	.
CCOC(=O)Nc1ccc2c(COC(=O)CNS(=O)(=O)c3ccc(NC(C)=O)cc3)cc(=O)oc2c1	160.3*	4.2	12.6	0.5	3.3	2.7
CCOc1ccc(CN(C)C(=O)CCl)cc1	-4.4	-2.7	-4.0	55.1*	2.4	99.2
CCOC(=O)C1CCCN(C(=O)c2cn(CC)c3ccc(S(=O)(=O)N4CCCC4)cc3c2=O)C1 (stereo not given)	-2.2	0.1	37.6*	.	1.1	-3.8
COc1cccc(CCNC(=O)CC2C(=O)NCCN2Cc2ccc(C)o2)c1 (stereo not given)	5.8	8.2	16.2	-3.2	2.8	-4.8
O=C(Nc1nc2ccc(F)cc2s1)c1cccs1	3.2	0.8	40.2*	-0.5	-1.9	32.8
Cc1ccc(N=Nc2c(N)nn3c(C)cc(C)nc23)cc1	-7.1	-6.7	39.5*	-2.9	-1.3	90.8
CCc1c(C)c(C#N)c2nc3ccccc3n2c1NCC1CCCO1 (stereo not given)	6.0	2.9	7.7	-49.0	-0.2	-7.0
Cc1ccc(-c2cc(C(F)(F)F)c(C#N)c(=O)[nH]2)cc1	138.8*	-7.4	17.1	-25.0	2.1	-5.7
CCc1cc2c(SCC(=O)NC3CCCC3)ncnc2s1	1.5	.	0.9	.	.	.
CCOC(=O)c1nc2sc3c(c2c(=O)[nH]1)CCCC3	181.0*	-3.9	21.9	-5.8	-0.3	9.8
CCN(CC)c1ccc2cc(S(=O)(=O)c3ccc(C)cc3)c(=O)oc2c1	-0.1	-7.0	6.9	-73.2	30.1*	5.7
SMILES	Mtb FBA inh	Rv3671c inh	GDH-TPI counter	RecA splice inh	Mtb UGM inh	Mtb bLac sens
COC(=O)c1cnc(Oc2ccc(NC(=O)NC(=O)c3ccccc3Cl)cc2)cc1C(F)(F)F	1.3	-6.1	-2.4	1.2	-2.6	-9.4
O=C(Nc1ccc(-c2cn3ccccc3n2)cc1)c1cccs1	-0.5	-18.4	14.0	-11.8	-1.8	2.4
CCOC(=O)Cn1nc(NC(=O)c2ccc(C(=O)OC)cc2)cc1C	1.1	5.9	-2.9	-0.6	-1.6	0.8
CCOC(=O)C(C)Sc1nnc2c3ccccc3n(C)c2n1 (stereo not given)	-0.3	-4.4	32.2*	1.5	1.3	69.0
CCOc1ccc(-n2cnc3sc(C)c(C)c3c2=O)cc1	-1.3	-8.2	5.6	2.0	1.5	-1.0
CCCCN(C)Cc1c(O)ccc2c(=O)c(-c3ccccc3OC)coc12	162.9*	1.1	41.4*	-1.6	1.0	-8.4
CC1(C)Cc2c(c(=S)nc(-c3ccccc3)n2CCN2CCOCC2)CO1	2.1	1.5	50.6*	0.7	-1.9	1.3
CCCCc1cc(=O)oc2c(CN3CCCC3)c(O)c(Cl)cc12	+	-0.7	25.9	-150.4	1.3	-7.0
CC1(C)Oc2cc3oc(-c4cc(O)cc(O)c4)cc3cc2CC1O (stereo not given)	89.0*	2.4	29.4	-1.4	-1.2	15.1
Cc1ccc(/C=C/C(=O)Nc2ncc(C)s2)o1	3.2	-19.7	28.5	10.5	1.8	-4.4
Cc1ccc(-c2cc(-c3ccco3)c(C#N)c(=O)[nH]2)cc1	123.7*	1.4	25.9	-33.2	0.2	-6.1
CN(C)c1ccc(C(=O)c2ccc(N(C)C)cc2)cc1	1.6	2.4	40.5*	0.4	2.9	?
O=C(COc1ccc2c(-c3ccccc3)cc(=O)oc2c1)NCC(O)c1ccccc1 (stereo not given)	0.0	-5.8	4.9	-0.9	0.1	-3.0
COC(=O)c1ccccc1NC(=O)/C=N/O	2.4	3.1	6.1	2.5	-4.1	0.6
O=C(CN1CCCC1c1ccc2c(c1)OCCO2)NC(=O)Nc1ccccc1 (stereo not given)	3.7	-2.4	7.0	.	-1.7	-3.7
Cc1ccc(S(=O)(=O)N2CCCCC2)cc1NC(=O)CSc1ncnc2ccccc12	0.5	-6.3	2.2	2.6	.	-3.2
COc1ccc(Cl)cc1C(=O)OCC(=O)N(CC(C)C)c1c(N)n(Cc2ccccc2)c(=O)[nH]c1=O	0.2	3.2	-0.7	3.2	-0.8	-8.5
BrC(=C\c1ccccc1)/C=N/Nc1ccc2nncn2n1	-1.1	4.9	32.2*	3.4	-0.3	-2.8
COc1cccc(OCc2cc(C3Nc4ccccc4C(=O)N3Cc3ccco3)ccc2OC)c1 (stereo not given)	13.0	.	3.5	11.9	.	.
CC(=O)Nc1ccc(Nc2nc(C)c([N+](=O)[O-])c(N(C)c3ccccc3)n2)cc1	-4.4	-7.8	12.8	4.3	1.4	75.3
CN1C2CCC1/C(=C\c1ccccc1)C(=O)/C2=C\c1ccccc1	-2.4	-3.6	29.6	-0.7	2.7	?
COc1ccc(/C(O)=C2\C(=O)C(=O)N(Cc3ccco3)C2c2cc(OC)ccc2OC)cc1 (stereo not given)	-0.3	3.2	40.0*	0.5	1.5	4.0
CN1CCC2CC1c1cc(-c3ccc(C(F)(F)F)cc3)ccc12 (stereo not given)	0.7	.	1.0	.	.	.
Nc1c(C(=O)OCC2CCCO2)c2nc3ccccc3nc2n1Cc1cccs1 (stereo not given)	163.1*	-29.8	22.5	16.2	2.9	-4.9

Screens from PubChem.
